Sm TGR block – inhibitors of Schistosoma mansoni thioredoxin glutathione reductase. Q962Y6. hit rate 3% among 360,000. purified TGR, DTNB reduction, TNB absorbance 405 nm. Potency, µM (top dose mostly 114 µM), usual class: inhibitors; note: nearly all actives have a fitted effect of over 60% in size
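Kinetic colorimetric format: TGR-catalysed, NADPH-driven DTNB reduction monitored via TNB absorbance. Enzyme dispensed at 20 nM; compound exposure 15 min at room temperature before reaction start.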
AmpC detergent – blocks E. coli AmpC beta-lactamase in detergent assay; hit rate 0.041% among 370,000; Potency, µM (highest dose often 114 µM), usual class: inhibitors; AID 485294; AmpC hydrolysis of nitrocefin, absorbance 480 nm, 0.01% Triton; note: nearly all actives have a fitted effect of over 25% in size
Target sequence (P00811 whole entry, looked up): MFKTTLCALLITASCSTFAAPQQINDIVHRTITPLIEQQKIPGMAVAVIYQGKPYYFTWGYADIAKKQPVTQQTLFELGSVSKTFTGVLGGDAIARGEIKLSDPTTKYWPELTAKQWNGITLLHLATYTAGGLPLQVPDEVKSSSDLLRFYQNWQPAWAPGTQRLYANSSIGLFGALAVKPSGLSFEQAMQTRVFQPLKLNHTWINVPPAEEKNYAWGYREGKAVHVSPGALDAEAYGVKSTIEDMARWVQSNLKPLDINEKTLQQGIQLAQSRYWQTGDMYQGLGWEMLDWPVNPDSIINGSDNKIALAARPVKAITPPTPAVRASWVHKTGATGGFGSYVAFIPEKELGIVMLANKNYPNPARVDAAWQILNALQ
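AmpC (5.3 nM in the dispensed reagent) in 20 mM phosphate pH 7.0 with 0.01% (detergent screen) or 0.0001% Triton X-100 was preincubated with compounds for 15 min at room temperature. Nitrocefin was then added from an 800 uM solution, and hydrolysis was followed at 480 nm.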
SARS PLpro yeast – inhibitors of SARS-CoV papain-like protease in yeast; S. cerevisiae expressing SARS-CoV PLpro, growth rescue; Potency, µM (doses to about 32.9 µM), most hits filed as activators; hit rate 0.19% among 330,000; AID 485353; calls by dose curve; note: nearly all actives have a fitted effect of over 55% in size
Pf growth 96h – inhibits malaria parasite growth, 96 h | Potency, µM (highest dose often 28.7 µM), usual class: inhibitors | P. falciparum luciferase reporter growth, 96 h | hit rate 6.9% among 320,000 | AID 504834
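P. falciparum expressing integrated firefly luciferase grown in erythrocytes (2% hematocrit, 0.05% parasitemia final) with compounds for 96 hours at 37 C, 5% CO2. Growth inhibition read as loss of luminescence after adding luciferase detection reagent.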
Pf growth 48h – P. falciparum growth inhibition at 48 hours (one generation); P. falciparum luciferase growth in erythrocytes, 48 h; Potency, µM (top dose mostly 28.7 µM), most hits filed as inhibitors; hit rate 5.9% among 310,000; AID 504832
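First compound was added to culture medium, then infected red cells at 0.1% parasitemia and 2% hematocrit (final). After incubation at 37 C under 5% CO2, luciferase detection reagent was dispensed and light output recorded.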
AmpC inh no detg – blocks E. coli AmpC beta-lactamase in detergent-free assay. P00811. AmpC nitrocefin hydrolysis, absorbance 480 nm, 0.0001% Triton. Potency, µM (series often up to 57.1 µM), most hits filed as inhibitors. hit rate 0.52% among 330,000. AID 485341; note: nearly all actives have a fitted effect of over 20% in size
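20 mM phosphate pH 7.0 + 0.01% (detergent screen) or 0.0001% Triton X-100; 5.3 nM AmpC reagent; cpd preinc 15 min RT; nitrocefin (800 uM stock) to start; A480 q20 s × 4 min; Activity was normalised to no-enzyme and no-compound control wells.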
Numbers stand for hits; – = inactive; ? = inconclusive; · = no result given; [ ] = remark or other dose. Only some compounds are listed: those with a hit (about 12% of all), similar ones and a draw of the others. Unless noted, calls come from the whole dose curve; as a rule, active = well fitted curve in the direction sought with a large enough effect; inconclusive = small, poorly fitted or top-dose-only effect, or another doubt; inactive = no such curve, though single readings can be large; an effect the other way counts as inactive or inconclusive.

SMILES	Sm TGR block	AmpC detergent	SARS PLpro yeast	Pf growth 96h	Pf growth 48h	AmpC inh no detg
CC(C)OP(=O)(c1ccc(N(C)C)cc1)C(O)c1cccnc1 (centres undefined)	–	–	–	?	–	–
CCc1nnc(NC(=O)CSc2nc3[nH]ncc3c(=O)[nH]2)s1	–	–	–	–	–	–
Cc1ccc(C)c(N2CCN(CCCNC(=O)C3COc4ccccc4C3)CC2)c1 (centres undefined)	–	–	·	·	·	·
O=C(CSc1nc2ccccc2c(=O)n1-c1ccccc1)N/N=C/C=C/c1ccccc1[N+](=O)[O-]	–	–	–	?	9.3µM	–
CCCCC/C=C\C/C=C\C/C=C\C/C=C\CCCC(=O)O	18µM	–	·	–	?	–
CCC(=O)Nc1cccc(C2=NOC3(C2)C[C@@H](C(N)=O)N(C(=O)CC)C3)c1 (some centres undefined)	–	–	–	–	–	–
COc1ccc(C(=O)N/N=C/c2ccc(OC(=O)c3cccc4ccccc34)c([N+](=O)[O-])c2)cc1	–	–	–	9.28µM	–	28.2µM
COc1cc(CNc2cccc(F)c2)cc(Br)c1O	13µM	–	–	?	?	–
C/C(=C\c1ccc(Br)cc1)C(=O)c1c(C)cc(C)[nH]c1=O	–	?	–	10.4µM	–	–
CC(C)(C)c1ccc(-c2nn(CCC#N)cc2/C=N/O)cc1	–	–	–	–	–	–
COc1ccc(-c2nc(CS(=O)CC(=O)NC3CCCCC3)c(C)o2)cc1 (centres undefined)	?	–	–	–	–	–
CC(O)c1nc2ccccc2n1CC(=O)Nc1ccc(F)cc1Cl (centres undefined)	–	?	–	–	?	–
C[N+](C)(C)CCCCCCCCCC[N+](C)(C)C	–	–	–	0.26µM	0.66µM	–
COc1cc(CNc2ccc3[nH]c(=O)[nH]c3c2)cc(Br)c1OCC(=O)NC(C)(C)C	13µM	?	–	?	·	–
CCn1nc(C)c(/C=N/NC(=O)c2ccc3c(c2)c(C)c(C)n3Cc2ccccc2)c1C	–	?	–	11.7µM	·	–
O=C(N/N=C/C(Br)=C\c1ccccc1)c1ccco1	?	–	–	4.1µM	2.6µM	–
CCCCn1cc(S(=O)(=O)c2ccc(CC)cc2)c(=O)c2cc(F)c(N3CCOCC3)cc21	–	–	·	·	·	·
CCn1ncc(/C=N\NC(=O)c2ccc3c(c2)c(C)c(C)n3Cc2ccccc2)c1C	–	?	–	?	·	–
Cc1cc2cc(CN(Cc3ccco3)S(=O)(=O)c3c(C)ccc4nsnc34)c(=O)[nH]c2cc1C	44.7µM	–	–	–	?	–
COc1ccccc1N1CCN(C(=O)C2CCN(S(=O)(=O)c3ccc4c(c3)CC(C)N4C(=O)C3CC3)CC2)CC1 (centres undefined)	–	?	–	–	?	–
CCn1cc(/C=N\NC(=O)c2ccc3c(c2)c(C)c(C)n3Cc2ccccc2)c(C)n1	–	–	–	10.4µM	·	–
Cc1cccc(C(=O)N2CCC(Cc3ccccc3)CC2)c1[N+](=O)[O-]	–	–	–	0.93µM	–	–
COc1ccc(CCNc2ncnc3onc(C)c23)c(OC)c1	–	–	·	·	·	·
OC1(c2ccc(F)cc2)CSC(=Nc2cccnc2)N1Cc1ccco1 (centres undefined)	–	–	–	2.3µM	5.9µM	–[2.29 µM]
C/C=C/C=C\C(=O)Nc1cccc(C2=NOC3(C2)C[C@H](C(N)=O)N(C(=O)/C=C/C)C3)c1 (some centres undefined)	2.8µM	–	–	–	–	–
SMILES	Sm TGR block	AmpC detergent	SARS PLpro yeast	Pf growth 96h	Pf growth 48h	AmpC inh no detg
O=C(N/N=C/C=N/NC(=O)c1ccco1)c1ccco1	–	–	–	–	–	–
CC(C)Cn1c(SCC(=O)N2CCc3ccccc3C2)nc(O)cc1=O	·	·	–	·	·	–
Cc1ccccc1-n1c(SCC(=O)N/N=C/C=C/c2ccccc2[N+](=O)[O-])nc2ccccc2c1=O	–	–	–	?	?	?
C=CCOC(=O)C1=C[C@@H](c2ccc(Br)cc2)[C@H](CCCO)[C@@H](OCC)O1	–	–	–	9.28µM	?	–
Cc1cccc(N2CCN(C(=O)CCNS(=O)(=O)c3ccc4c(c3)oc(=O)n4C)CC2)c1C	–	–	–	1.3µM	?	–
COc1ccc(S(=O)(=O)NCC2CCC(C(=O)O)CC2)cc1 (centres undefined)	–	–	–	–	–	–
COc1ccc(-c2nc(CS(=O)CC(=O)N3CCOCC3)c(C)o2)cc1OC (centres undefined)	40µM	–	–	?	–	–
COc1ccccc1NC(=O)CSc1nn2c(=O)c(C)nnc2s1	–	–	–	?	–	–
O=C(CSc1nc2c([nH]c3ccccc32)c(=O)n1-c1ccccc1)N1CCCc2ccccc21	–	–	·	·	·	·
CCOC(=O)N1CCC(NC(=O)c2ccc(CO)c(C(=O)NC3CCN(C(=O)OCC)CC3)c2)CC1	?	?	–	?	?	–
CCCNC(=O)Cn1nc(-c2ccc(F)cc2)c2cnc3ccc(F)cc3c21	–	–	·	·	·	·
Oc1ccc(Cl)cc1CNc1ccccn1	–	–	–	10µM	?	–
CCOC(=O)N1CCC(NC(=O)c2cc(C(=O)Nc3cccc(C(F)(F)F)c3)ccc2CO)CC1	–	–	–	2.3µM	–	–
CCN(CC)S(=O)(=O)c1ccc(N/N=C(\C)c2ccc(OC)cc2O)nc1	–	–	–	?	13µM	–
Cc1ccc(NC(=O)CSc2nnc([C@@H](N)Cc3c[nH]c4ccccc34)o2)c(C)c1	–	–	–	9.28µM	?	–
Cc1ccc(/C=C/C(=O)c2c(C)cc(C)[nH]c2=O)cc1	–	–	–	?	?	–
COc1ccccc1N1CCN(C(=O)C2CCN(S(=O)(=O)c3ccc4c(c3)CC(C)N4C(C)=O)CC2)CC1 (centres undefined)	–	–	–	–	11.7µM	–
CCOc1ccccc1CNC(=O)c1cn(-c2ccc(OC)cc2)c(=O)c2ccccc12	–	–	·	·	·	·
Cc1nc2nc(NCc3ccc(Cl)cc3)[nH]n2c(=O)c1Cc1ccccc1	–	–	·	·	·	·
COCCn1c(SCC(=O)N2CCc3ccccc3C2)nc2cc(Cl)ccc2c1=O	–	–	–	9.3µM	?	–
O=c1[nH]c2ccccc2cc1CN(Cc1ccco1)S(=O)(=O)c1ccc(F)cc1	?	–	–	–	–	–
